Source: PubChem BioAssay (National Center for Advancing Translational Sciences (NCATS))
In the library only some 17% were active in any assay of this set; here they are far more common.
HepG2 tox = HepG2 cytotoxicity, counter-screen for TGF-b inhibitors; HepG2 CAGA-GFP viability, ATP luminescence, 18 h; Potency, µM (top dose mostly 46.1 µM), for inactives: at the highest dose activity change, negative = cytotoxicity, usual class: cytotoxic; 410,000 compounds, 0.76% hits; AID 588856
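CellTiter-Glo luminescence gave cytotoxicity after 18 hours at 37 degrees C. The cells were HepG2 CAGA-GFP in 1% FBS DMEM, stimulated with 500 pg/mL TGF-beta after compound addition. %Activity was normalised to no-cell wells (complete cell-killing) and DMSO (no toxicity), and curves were fitted and classified.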
TDP1 cell noCPT = qHTS for Inhibitors of human tyrosyl-DNA phosphodiesterase 1 (TDP1): qHTS in cells in absence of CPT | 420,000 compounds, 15% hits | DT40 Tdp1-/- hTDP1 cells, no CPT, ATP luminescence, 48 h | Potency, µM (doses to about 46.2 µM), inactives show top-dose activity change, negative = growth inhibition, hits mostly inhibitors; further: on the % scale 0 is the no-effect control and ±100 the full control effect; nearly all actives have a fitted effect of over 55% in size
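Growth kinetics read by CellTiter-Glo luminescence after ≥48 hr at 37 °C. Cells: DT40 Tdp1-/- stably carrying human TDP1, 400 per well, compound exposure in the absence of CPT (DMSO vehicle).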
ATXN2 expr inh = ATXN2 expression inhibition; HEK-293 ATXN2-luciferase reporter, luminescence, 24 h; Potency, µM (top dose mostly 57 µM), for the others: at the highest dose activity change, negative = inhibition, most hits filed as inhibitors; 360,000 compounds, 0.72% hits; AID 1745845; further: on the % scale 0 is the no-effect control and ±100 the full control effect; nearly all actives have a fitted effect of over 55% in size
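ATXN2-luciferase reporter cells (luciferase flanked by upstream and downstream ATXN2 gene portions) were treated 24 h at 37 °C with compounds at up to 57 uM. SteadyGlo luminescence gave expression; GF-AFC fluorescence gave viability.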
S2 tox = cell viability loss in ATXN counter-screen; S2 cells (HEK-293 line with an ATXN2-luciferase reporter) viability, CellTiter-Fluor protease fluorescence, 24 h; Potency, µM (top dose mostly 56.7 µM), hits mostly cytotoxic; 400,000 compounds, 0.49% hits; further: nearly all actives have a fitted effect of over 40% in size
TGFb inhibitor = blocks TGF-b signaling | HepG2 CAGA-GFP TGF-b/SMAD3 reporter, GFP fluorescence, 18 h; TGF-beta stimulated, 500 pg/mL final | Potency, µM (highest dose often 46.1 µM), for the others: top-dose activity, negative = inhibition, actives largely listed as inhibitors | 410,000 compounds, 1.2% hits | AID 588855; further: on the % scale 0 is the no-effect control and ±100 the full control effect; nearly all actives have a fitted effect of over 65% in size
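Using HEPG2 CAGA-GFP reporter cells at 1000 cells/well, we pinned test compounds, stimulated with recombinant TGF-beta (500 pg/mL final) and measured total well GFP after 18 h.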
TDP1 cell CPT = growth inhibition of DT40 Tdp1-/-;hTDP1 cells with camptothecin (screen for TDP1 inhibitors); chicken DT40 Tdp1-/-;hTDP1 cells + 20 nM CPT, ATP luminescence, 48 h; Potency, µM (doses to about 46.2 µM), inactives show at the highest dose activity change, negative = growth inhibition, actives largely listed as inhibitors; 420,000 compounds, 12% hits; AID 686979; further: on the % scale 0 is the no-effect control and ±100 the full control effect; nearly all actives have a fitted effect of over 55% in size
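Cell growth measured by CellTiter-Glo luminescence after a minimum 48 h, 37 C compound exposure with 20 nM CPT in Tdp1-knockout DT40 cells stably expressing hTDP1, seeded 400/well; qHTS titration format.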
The depositor's hits bear a star; i = inactive; ? = inconclusive; · = no result shown; [ ] = dose if it differs, or a comment. The call rests on the fitted dose curve; in most records, active means well fitted curve in the direction sought with a large enough effect; inconclusive means small, poorly fitted or top-dose-only effect, or another doubt; inactive means no such curve, though single readings can be large; an effect the other way counts as inactive or inconclusive. Potency means the concentration at half of the fitted maximal effect.

SMILES	HepG2 tox	TDP1 cell noCPT	ATXN2 expr inh	S2 tox	TGFb inhibitor	TDP1 cell CPT
CCc1ccc(S(=O)(=O)NCc2nc(N3CCCC3)c3cccc(C)c3n2)cc1	·	?	·	?	·	7%[9.04 µM]
COc1cc(C(=O)Nc2ccc(S(=O)(=O)N3CCCCC3)cc2)ccc1OCC(=O)N1CCOCC1	4%	-9%	-6%	i	-1%	-20%
S=C(NCCc1cccc(Cl)c1)NC1CCCCC1	-54%	21µM*	3%	i	-21%	?
C=C[C@@H]1c2ccccc2N(S(=O)(=O)c2ccc(C)cc2)[C@H](c2ccccc2)C1(C#N)C#N	-4%	21µM*	-1%	i	?	7.9µM*
CCOc1ccccc1NC(=O)Cc1coc2c(C)c(C)ccc12	-3%	?	-12%	i	-2%	?
COC(=O)c1cc(S(=O)(=O)NCCc2ccc(Cl)cc2)c[nH]1	-102%	12µM*	15%	?	?	18µM*
Cn1c(=O)c(=O)n(C)c2cc(NS(=O)(=O)c3ccc(Br)cc3)c(Cl)cc21	-11%	?	-6%	i	-21%	-26%
CCOC(=O)c1cc2c(C)n(-c3ccc(C)cc3)c(C)c2ccc1=O	-26%	8.2µM*	0%	i	?	15µM*
Cc1cccc(N(CC(=O)N/N=C/c2ccccc2C(=O)O)S(C)(=O)=O)c1C	-1%	10%	·	i	7%	-15%
CCCn1c(SCC(=O)Nc2sc(C)c(C)c2C(=O)OCC)nc2c1c(=O)n(C)c(=O)n2C	-4%	-29%	9%	i	-24%	?
CCCCn1c(Oc2ccc(C(=O)OC)cc2)nc2c1c(=O)n(C)c(=O)n2C	-36%	11µM*	?	i	-7%	16µM*
Nc1nc(CN2CCN(c3ccccc3F)CC2)nc(N2CCCc3ccccc32)n1	-27%	-23%	11%	i	?	-7%
COc1cc2cnc(-c3ccccc3)c(C(=O)c3ccc(F)cc3)c2cc1OC	-3%	23µM*	-18%	i	0%	18µM*
COc1ccc(OC)c(CNC(=O)CN2CC(C)Sc3ccccc32)c1 (centres undefined)	-12%	·	-6%	i	-8%	·
CSc1ccc(/C=C/c2ccc3cccc(O)c3n2)cc1	-37%	21µM*	46%	·	-20%	16µM*
CCOC(=O)CC(NC(=O)c1cc2cc(Br)cc(OC)c2oc1=O)c1ccc(OC)cc1 (centres undefined)	-8%	·	3%	i	-10%	·
O=c1c2c([nH]c3ccccc13)C(=C1CCCC1)CC2	6%	21µM*	6%	i	0%	23µM*
COc1ccc(C(=O)COC(=O)C2CCN(c3ccc(C(F)(F)F)cn3)CC2)c(OC)c1	-25%	21µM*	2%	i	-2%	?
CCOc1cc(CNCC(C)C)cc(Cl)c1OCc1ccccc1	-17%	21µM*	·	?	-20%	?
O=S(=O)(c1ccccc1)N1N=C(c2ccc(Br)cc2)CC1c1ccco1 (centres undefined)	-4%	16µM*	-23%	i	-1%	16µM*
COc1ccc(-c2c(-c3cc(OC)cc(OC)c3)n(C)c3ccc(-c4ccc5[nH]ccc5c4)cc23)cc1	-3%	-13%	-22%	i	3%	-19%
O=C(Nc1ccc(F)cc1)N(Cc1ccco1)Cc1cc2cc3c(cc2[nH]c1=O)OCO3	-13%	23µM*	-20%	i	9%	?
CN(Cc1ccc(Cl)cc1)C(=O)CCl	-111%	2.6µM*	?	·	?	2.3µM*
CCCCCCCCCC[N+](C)(C)CC/C=C1/c2ccccc2Sc2ccc(Cl)cc21	-107%	3.7µM*	·	7.9µM*	?	5.2µM*
CCN(CC)CCSc1nnc2c3ccccc3n(CCc3ccccc3)c2n1	-12%	?	·	?	-10%	?
SMILES	HepG2 tox	TDP1 cell noCPT	ATXN2 expr inh	S2 tox	TGFb inhibitor	TDP1 cell CPT
CN(C)c1ccc(P(=O)(OC2CCCCC2)C(O)c2cccnc2)cc1 (centres undefined)	-2%	-17%	0%	?	-18%	-5%
COc1ccccc1CNc1cc(-c2ccc(C(=O)N(C)C)cc2)ncn1	·	-9%	·	·	·	1%
CCC(C)NC(=O)c1c(-c2ccccc2)c(-c2ccccc2)nn(C)c1=O (centres undefined)	1%	-4%	·	·	?	-7%
O=C(Nc1ccccc1Cl)C1CCCN(S(=O)(=O)c2cccc3cccnc23)C1 (centres undefined)	-3%	?	·	i	-27%	?
COc1ccc2[nH]c(=O)c(CN(Cc3nnnn3Cc3ccc(F)cc3)CC3CCCO3)cc2c1 (centres undefined)	-23%	?	1%	?	0%	?
COc1ccc(C2CC(=O)c3cc(-c4nc(-c5cccc([N+](=O)[O-])c5)cs4)c(=O)n(-c4ccc(OC)cc4)c3C2)cc1 (centres undefined)	2%	7%	5%	i	-2%	-2%
C=C(CCO)C1=CCN(S(=O)(=O)C(C)(C)C)[C@H]1CCO	-29%	-3%	-1%	i	10%	-4%
COc1ccc(OC)c(S(=O)(=O)N(C(C)=O)c2ccc3oc(=O)sc3c2)c1	-10%	-8%	0%	i	3%	4%
OC(COCc1ccccc1)CN1CCN(c2ccccc2)CC1 (centres undefined)	-2%	-10%	3%	i	17%	-11%
COc1ccc(C2=NC(C)(C)N(CC(=O)Nc3cccc(C)c3)C2=O)cc1	-1%	3.7µM*	·	·	·	4.6µM*
Cc1cc(NC(=O)CN2CCC(C)CC2)nc2c1c(=O)oc1ccccc12	-3%	21µM*	4%	i	18%	?
Cc1ccc(NC(=O)Cn2c(=O)n(CCC(=O)N3CCc4ccccc4C3)c(=O)c3ccccc32)c(C)c1	-8%	23µM*	5%	i	-25%	21µM*
O=C(N/N=C/c1ccc(-c2ccccc2Cl)o1)c1ccccc1	-30%	18µM*	-14%	i	0%	15µM*
CCO[C@@H]1OC(C(=O)N2CCN(Cc3ccc4c(c3)OCO4)CC2)=C[C@H](C2CCCCC2)[C@H]1CCCO	-1%	?	?	18µM*	?	21µM*
Cc1cccc(-n2cc(-c3ccccc3)c3c(NC(C)C)ncnc32)c1	-16%	23µM*	·	·	-32%	21µM*
Nc1nc(N)nc(-c2cc([N+](=O)[O-])ccc2O)n1	-37%	-23%	-27%	i	?	-13%
